In the supplement of paper PMC11732987, “Enantioselective OTUD7B fragment discovery through chemoproteomics screening and high-throughput optimisation” (Communications Chemistry, 2025):

How the values were obtained:
Assay in all cases: log2 ratio of Biotin-Ahx-Ub-VS probe labelling (compound/DMSO); higher = less target engagement, active = hit call of the paper (q ≤ 0.05, log2 ratio ≤ -1)
Settings in all cases: treatment time: 3 h
[1] = compound: CCC1N(CCc2sccc12)C(=O)CCl
Summary of the method: (§1)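 For activity-based profiling, 495 µg portions of HEK293T lysate in Tris/CHAPS/IGEPAL buffer with protease inhibitors were treated in triplicate with compound at 50 or 200 µM or with DMSO for 3 h. A 1 h incubation with Biotin-Ahx-Ub-VS (0.5 µM final) followed, then NeutrAvidin enrichment, LysC and trypsin digestion and diaPASEF LC-MS/MS. The compound/DMSO base-two log ratios were averaged from median-normalised label-free quantities using an unpaired t-test. Proteins needed at least 2 unique peptides to be included.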

[2] = compound: CN1c2ccccc2C(CS1(=O)=O)NC(=O)CCl
Summary of the method: as §1

[3] = compound: Cl.ClCC(=O)N1CCc2ncncc2C1
Summary of the method: as §1

[4] = compound: Cl.Cn1ncc2C(CCCc12)NC(=O)CCl
Summary of the method: as §1

[5] = compound: ClCC(=O)NC1CCOc2ccccc12
Summary of the method: as §1

[6] = compound: ClCC(=O)NC1CCCc2ccccc12
Summary of the method: (§2)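 The values are mean compound-versus-vehicle ratios derived by unpaired t-test. For 3 h, triplicate HEK293T lysate samples (495 µg each) were treated with compound at a series of concentrations or with vehicle, after which Biotin-Ahx-Ub-VS was added to 0.5 µM final for 1 h. Labelled deubiquitinases were enriched with NeutrAvidin, digested with LysC and trypsin, and analysed by diaPASEF LC-MS/MS. Ratios are log2 values from global-median-normalised Spectronaut label-free quantities, using proteins with two or more unique peptides.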

[7] = compound: ClCC(=O)N[C@@H]1CCCc2ccccc12
Summary of the method: as §2

[8] = compound: ClCC(=O)N[C@H]1CCCc2ccccc12
Summary of the method: as §2

[9] = compound: CCC1N(CCc2cc(OC)c(Cl)cc12)C(=O)CCl
Summary of the method: as §1

[10] = compound: CCCC1N(CCc2cc(OC)c(OC)cc12)C(=O)CCl
Summary of the method: as §1

Measured: log2 ratio of Biotin-Ahx-Ub-VS probe labelling

EIF3F (UniProt O00303)
Sequence of UniProt O00303 (O00303 whole entry): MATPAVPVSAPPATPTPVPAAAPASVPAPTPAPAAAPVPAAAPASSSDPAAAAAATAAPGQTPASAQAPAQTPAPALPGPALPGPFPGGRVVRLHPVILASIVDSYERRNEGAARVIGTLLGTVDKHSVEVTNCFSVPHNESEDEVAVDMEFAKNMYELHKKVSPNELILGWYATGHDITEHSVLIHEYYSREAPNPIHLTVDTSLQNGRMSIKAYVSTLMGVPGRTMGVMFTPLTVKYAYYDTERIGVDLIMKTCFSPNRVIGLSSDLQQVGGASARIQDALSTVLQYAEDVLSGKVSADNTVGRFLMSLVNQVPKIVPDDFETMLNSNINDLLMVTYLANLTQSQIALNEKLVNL
inactive: [1]; compound concentration: 50uM -0.16 | [1]; compound concentration: 200uM -0.05 | [2]; compound concentration: 50uM -0.111 | [2]; compound concentration: 200uM -0.0123 | [3]; compound concentration: 50uM 0.026 | [3]; compound concentration: 200uM -0.017 | [4]; compound concentration: 50uM -0.0544 | [4]; compound concentration: 200uM -0.232 | [5]; compound concentration: 50uM -0.204 | [5]; compound concentration: 200uM 0.0458 | [6]; compound concentration: 0.78uM -0.0827 | [6]; compound concentration: 1.56uM 0.0402 | [6]; compound concentration: 3.13uM -0.164 | [6]; compound concentration: 6.25uM -0.148 | [6]; compound concentration: 12.5uM 0.141 | [6]; compound concentration: 25uM -0.0954 | [6]; compound concentration: 50uM -0.209 | [6]; compound concentration: 100uM -0.401 | [6]; compound concentration: 200uM -0.0132 | [7]; compound concentration: 0.78uM -0.295 | [7]; compound concentration: 1.56uM 0.0826 | [7]; compound concentration: 3.13uM -0.0906 | [7]; compound concentration: 6.25uM -0.461 | [7]; compound concentration: 12.5uM -0.244 | [7]; compound concentration: 25uM -0.214 | [7]; compound concentration: 50uM -0.034 | [7]; compound concentration: 100uM 0.00457 | [7]; compound concentration: 200uM 0.0644 | [8]; compound concentration: 0.78uM -0.0754 | [8]; compound concentration: 1.56uM -0.0584 | [8]; compound concentration: 3.13uM -0.182 | [8]; compound concentration: 6.25uM 0.0402 | [8]; compound concentration: 12.5uM -0.0792 | [8]; compound concentration: 25uM -0.00315 | [8]; compound concentration: 50uM -0.0696 | [8]; compound concentration: 100uM -0.0985 | [8]; compound concentration: 200uM -0.313 | [9]; compound concentration: 50uM -0.015 | [9]; compound concentration: 200uM -0.16 | [10]; compound concentration: 50uM -0.0996 | [10]; compound concentration: 200uM 0.154

PRPF8 (UniProt Q6P2Q9)
inactive: [1]; compound concentration: 50uM -0.0394 | [1]; compound concentration: 200uM -0.112 | [2]; compound concentration: 50uM -0.0921 | [2]; compound concentration: 200uM -0.054 | [3]; compound concentration: 50uM 0.0381 | [3]; compound concentration: 200uM -0.119 | [4]; compound concentration: 50uM 0.0788 | [4]; compound concentration: 200uM 0.0562 | [5]; compound concentration: 50uM 0.0594 | [5]; compound concentration: 200uM -0.157 | [6]; compound concentration: 0.78uM -0.034 | [6]; compound concentration: 1.56uM -0.0309 | [6]; compound concentration: 3.13uM -0.104 | [6]; compound concentration: 6.25uM -0.01 | [6]; compound concentration: 12.5uM -0.0322 | [6]; compound concentration: 25uM -0.101 | [6]; compound concentration: 50uM -0.0882 | [6]; compound concentration: 100uM -0.0511 | [6]; compound concentration: 200uM -0.0422 | [7]; compound concentration: 0.78uM -0.0504 | [7]; compound concentration: 1.56uM -0.022 | [7]; compound concentration: 3.13uM -0.0939 | [7]; compound concentration: 6.25uM -0.0748 | [7]; compound concentration: 12.5uM -0.0604 | [7]; compound concentration: 25uM -0.0428 | [7]; compound concentration: 50uM -0.086 | [7]; compound concentration: 100uM -0.0702 | [7]; compound concentration: 200uM -0.137 | [8]; compound concentration: 0.78uM -0.0339 | [8]; compound concentration: 1.56uM -0.0293 | [8]; compound concentration: 3.13uM -0.049 | [8]; compound concentration: 6.25uM 0.0146 | [8]; compound concentration: 12.5uM -0.0785 | [8]; compound concentration: 25uM -0.109 | [8]; compound concentration: 50uM -0.0661 | [8]; compound concentration: 100uM -0.111 | [8]; compound concentration: 200uM -0.149 | [9]; compound concentration: 50uM 0.0405 | [9]; compound concentration: 200uM 0.131 | [10]; compound concentration: 50uM -0.0761 | [10]; compound concentration: 200uM -0.182

BAP1 (UniProt Q92560)
Sequence of UniProt Q92560 (Q92560 whole entry): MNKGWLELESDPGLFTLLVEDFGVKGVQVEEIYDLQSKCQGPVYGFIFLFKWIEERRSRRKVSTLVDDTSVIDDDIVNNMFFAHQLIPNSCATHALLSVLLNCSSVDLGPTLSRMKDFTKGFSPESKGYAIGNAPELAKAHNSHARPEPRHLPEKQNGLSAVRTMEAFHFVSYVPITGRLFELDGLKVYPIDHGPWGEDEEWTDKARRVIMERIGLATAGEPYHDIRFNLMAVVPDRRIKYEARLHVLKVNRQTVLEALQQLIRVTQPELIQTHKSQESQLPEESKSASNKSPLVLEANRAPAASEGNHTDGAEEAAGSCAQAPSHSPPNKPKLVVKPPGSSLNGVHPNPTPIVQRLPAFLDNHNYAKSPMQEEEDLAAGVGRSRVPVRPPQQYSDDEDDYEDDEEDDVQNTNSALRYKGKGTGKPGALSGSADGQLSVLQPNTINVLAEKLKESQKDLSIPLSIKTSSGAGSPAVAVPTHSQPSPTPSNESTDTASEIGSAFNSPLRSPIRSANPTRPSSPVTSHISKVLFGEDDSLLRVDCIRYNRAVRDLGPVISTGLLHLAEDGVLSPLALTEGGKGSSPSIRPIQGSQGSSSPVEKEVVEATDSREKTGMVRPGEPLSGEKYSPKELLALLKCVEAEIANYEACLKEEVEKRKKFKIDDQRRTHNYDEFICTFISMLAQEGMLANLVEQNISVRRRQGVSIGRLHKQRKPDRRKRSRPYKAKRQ
active: [2]; compound concentration: 200uM -2.09 | [3]; compound concentration: 200uM -1.04 | [4]; compound concentration: 200uM -1.03 | [5]; compound concentration: 200uM -2.15 | [6]; compound concentration: 200uM -1.34 | [7]; compound concentration: 200uM -1.54 | [8]; compound concentration: 200uM -1.39
inactive: [1]; compound concentration: 50uM -0.142 | [1]; compound concentration: 200uM -0.347 | [2]; compound concentration: 50uM -0.805 | [3]; compound concentration: 50uM -0.468 | [4]; compound concentration: 50uM -0.38 | [5]; compound concentration: 50uM -0.598 | [6]; compound concentration: 0.78uM -0.121 | [6]; compound concentration: 1.56uM 0.0581 | [6]; compound concentration: 3.13uM -0.0976 | [6]; compound concentration: 6.25uM -0.0118 | [6]; compound concentration: 12.5uM -0.122 | [6]; compound concentration: 25uM -0.306 | [6]; compound concentration: 50uM -0.368 | [6]; compound concentration: 100uM -0.762 | [7]; compound concentration: 0.78uM -0.169 | [7]; compound concentration: 1.56uM -0.0659 | [7]; compound concentration: 3.13uM -0.0706 | [7]; compound concentration: 6.25uM -0.137 | [7]; compound concentration: 12.5uM -0.178 | [7]; compound concentration: 25uM -0.163 | [7]; compound concentration: 50uM -0.418 | [7]; compound concentration: 100uM -0.683 | [8]; compound concentration: 0.78uM -0.119 | [8]; compound concentration: 1.56uM -0.0453 | [8]; compound concentration: 3.13uM -0.0819 | [8]; compound concentration: 6.25uM 0.12 | [8]; compound concentration: 12.5uM -0.18 | [8]; compound concentration: 25uM -0.239 | [8]; compound concentration: 50uM -0.305 | [8]; compound concentration: 100uM -0.756 | [9]; compound concentration: 50uM -0.0732 | [9]; compound concentration: 200uM -0.717 | [10]; compound concentration: 50uM -0.385 | [10]; compound concentration: 200uM -0.766

USP34 (UniProt Q70CQ2)
Sequence of UniProt Q70CQ2 (Q70CQ2 whole entry): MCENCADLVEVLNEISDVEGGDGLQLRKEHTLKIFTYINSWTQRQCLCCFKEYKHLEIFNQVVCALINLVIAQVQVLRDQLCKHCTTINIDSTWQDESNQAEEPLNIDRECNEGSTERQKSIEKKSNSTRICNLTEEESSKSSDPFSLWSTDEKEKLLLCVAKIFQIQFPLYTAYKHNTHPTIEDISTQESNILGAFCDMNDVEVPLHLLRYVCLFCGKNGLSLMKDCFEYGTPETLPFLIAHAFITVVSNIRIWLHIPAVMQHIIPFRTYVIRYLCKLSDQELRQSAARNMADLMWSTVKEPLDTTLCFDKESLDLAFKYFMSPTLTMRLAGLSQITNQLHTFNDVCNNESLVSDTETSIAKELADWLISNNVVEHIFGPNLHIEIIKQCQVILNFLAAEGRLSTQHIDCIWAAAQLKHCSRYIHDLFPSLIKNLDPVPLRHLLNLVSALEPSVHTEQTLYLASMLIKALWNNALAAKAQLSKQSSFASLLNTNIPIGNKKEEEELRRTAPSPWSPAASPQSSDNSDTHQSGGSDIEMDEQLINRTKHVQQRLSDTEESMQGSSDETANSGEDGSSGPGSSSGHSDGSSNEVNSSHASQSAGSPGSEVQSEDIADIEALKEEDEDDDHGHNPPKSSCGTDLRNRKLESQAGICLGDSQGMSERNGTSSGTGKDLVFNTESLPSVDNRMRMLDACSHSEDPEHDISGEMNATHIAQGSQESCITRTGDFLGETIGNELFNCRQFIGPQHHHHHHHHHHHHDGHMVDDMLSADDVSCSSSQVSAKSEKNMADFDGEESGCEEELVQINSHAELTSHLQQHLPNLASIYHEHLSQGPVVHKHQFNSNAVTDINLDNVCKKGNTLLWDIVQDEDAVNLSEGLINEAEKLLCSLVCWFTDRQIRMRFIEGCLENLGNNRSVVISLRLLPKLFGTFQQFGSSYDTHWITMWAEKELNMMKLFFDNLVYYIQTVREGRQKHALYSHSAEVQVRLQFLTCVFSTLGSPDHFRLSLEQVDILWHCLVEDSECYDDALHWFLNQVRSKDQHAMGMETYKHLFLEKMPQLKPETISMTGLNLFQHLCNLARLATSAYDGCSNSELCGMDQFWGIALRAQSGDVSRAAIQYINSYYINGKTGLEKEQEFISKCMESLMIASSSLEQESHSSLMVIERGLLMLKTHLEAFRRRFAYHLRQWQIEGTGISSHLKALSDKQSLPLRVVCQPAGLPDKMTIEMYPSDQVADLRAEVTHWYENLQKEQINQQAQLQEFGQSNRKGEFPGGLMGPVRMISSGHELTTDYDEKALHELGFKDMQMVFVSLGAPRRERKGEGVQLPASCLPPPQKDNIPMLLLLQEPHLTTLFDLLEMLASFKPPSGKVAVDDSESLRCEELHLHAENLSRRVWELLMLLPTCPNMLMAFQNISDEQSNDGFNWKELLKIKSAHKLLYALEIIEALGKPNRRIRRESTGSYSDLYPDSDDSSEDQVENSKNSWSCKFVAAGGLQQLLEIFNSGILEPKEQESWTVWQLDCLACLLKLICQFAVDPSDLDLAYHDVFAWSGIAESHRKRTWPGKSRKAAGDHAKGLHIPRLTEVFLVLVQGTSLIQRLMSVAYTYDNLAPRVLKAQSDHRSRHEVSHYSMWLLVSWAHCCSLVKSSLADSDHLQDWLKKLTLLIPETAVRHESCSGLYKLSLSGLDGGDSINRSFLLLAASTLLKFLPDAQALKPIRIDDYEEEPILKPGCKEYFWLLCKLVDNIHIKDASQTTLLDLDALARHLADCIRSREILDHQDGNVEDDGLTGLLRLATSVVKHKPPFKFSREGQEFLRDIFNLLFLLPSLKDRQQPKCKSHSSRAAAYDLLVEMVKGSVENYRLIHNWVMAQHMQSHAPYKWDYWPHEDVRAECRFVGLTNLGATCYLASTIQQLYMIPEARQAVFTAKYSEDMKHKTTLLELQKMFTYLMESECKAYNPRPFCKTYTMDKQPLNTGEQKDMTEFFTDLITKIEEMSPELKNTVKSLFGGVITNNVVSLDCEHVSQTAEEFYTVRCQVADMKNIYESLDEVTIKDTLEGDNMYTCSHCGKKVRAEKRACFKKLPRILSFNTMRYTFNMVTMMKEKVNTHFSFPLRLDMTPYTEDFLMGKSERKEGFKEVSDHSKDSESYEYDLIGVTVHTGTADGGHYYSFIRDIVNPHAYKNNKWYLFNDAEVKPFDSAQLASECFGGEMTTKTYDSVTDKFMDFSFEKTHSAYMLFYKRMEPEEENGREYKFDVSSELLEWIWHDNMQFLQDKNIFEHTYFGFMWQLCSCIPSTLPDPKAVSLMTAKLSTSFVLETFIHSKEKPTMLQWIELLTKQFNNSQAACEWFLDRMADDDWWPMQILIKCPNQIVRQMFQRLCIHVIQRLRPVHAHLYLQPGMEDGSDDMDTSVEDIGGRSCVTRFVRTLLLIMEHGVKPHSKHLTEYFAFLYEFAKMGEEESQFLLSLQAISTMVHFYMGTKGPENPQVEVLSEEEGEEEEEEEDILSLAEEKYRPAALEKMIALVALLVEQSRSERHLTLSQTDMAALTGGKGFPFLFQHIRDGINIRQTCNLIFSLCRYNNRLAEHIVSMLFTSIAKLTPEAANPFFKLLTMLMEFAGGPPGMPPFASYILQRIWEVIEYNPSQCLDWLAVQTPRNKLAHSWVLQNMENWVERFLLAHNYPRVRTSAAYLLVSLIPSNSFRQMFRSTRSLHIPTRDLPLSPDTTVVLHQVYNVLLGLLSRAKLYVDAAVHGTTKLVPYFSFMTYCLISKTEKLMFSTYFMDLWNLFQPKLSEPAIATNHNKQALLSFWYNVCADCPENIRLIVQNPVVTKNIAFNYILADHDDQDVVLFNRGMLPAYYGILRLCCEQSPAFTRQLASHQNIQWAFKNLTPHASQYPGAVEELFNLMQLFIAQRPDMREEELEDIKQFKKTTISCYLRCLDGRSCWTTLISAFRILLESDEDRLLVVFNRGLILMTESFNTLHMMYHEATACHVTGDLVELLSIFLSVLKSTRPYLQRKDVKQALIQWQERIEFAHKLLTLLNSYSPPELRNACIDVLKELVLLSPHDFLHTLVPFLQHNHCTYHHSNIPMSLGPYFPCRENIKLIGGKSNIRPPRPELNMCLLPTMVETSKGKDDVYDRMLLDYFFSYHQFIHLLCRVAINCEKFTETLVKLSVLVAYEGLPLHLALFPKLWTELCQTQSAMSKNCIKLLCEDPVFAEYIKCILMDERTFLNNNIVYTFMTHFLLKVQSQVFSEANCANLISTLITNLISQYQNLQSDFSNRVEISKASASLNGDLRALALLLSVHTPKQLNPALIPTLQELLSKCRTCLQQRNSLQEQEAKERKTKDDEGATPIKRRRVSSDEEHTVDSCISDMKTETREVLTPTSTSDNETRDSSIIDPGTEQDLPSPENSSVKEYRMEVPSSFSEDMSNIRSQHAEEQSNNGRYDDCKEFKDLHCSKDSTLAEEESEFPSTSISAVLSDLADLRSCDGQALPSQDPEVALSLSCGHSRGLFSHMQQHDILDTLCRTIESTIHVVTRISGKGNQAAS
inactive: [1]; compound concentration: 50uM 0.0562 | [1]; compound concentration: 200uM 0.0678 | [2]; compound concentration: 50uM -0.259 | [2]; compound concentration: 200uM -0.515 | [3]; compound concentration: 50uM -0.659 | [3]; compound concentration: 200uM 0.31 | [4]; compound concentration: 50uM 0.745 | [4]; compound concentration: 200uM -0.98 | [5]; compound concentration: 50uM -0.212 | [5]; compound concentration: 200uM -0.0537 | [6]; compound concentration: 0.78uM 0.221 | [6]; compound concentration: 1.56uM 0.0458 | [6]; compound concentration: 3.13uM 0.0621 | [6]; compound concentration: 6.25uM -0.0557 | [6]; compound concentration: 12.5uM -0.314 | [6]; compound concentration: 25uM 0.126 | [6]; compound concentration: 50uM 0.134 | [6]; compound concentration: 100uM 0.11 | [6]; compound concentration: 200uM -0.619 | [7]; compound concentration: 0.78uM -0.0727 | [7]; compound concentration: 1.56uM -0.0851 | [7]; compound concentration: 3.13uM -0.276 | [7]; compound concentration: 6.25uM -0.184 | [7]; compound concentration: 12.5uM -0.209 | [7]; compound concentration: 25uM -0.23 | [7]; compound concentration: 50uM -0.396 | [7]; compound concentration: 100uM 0.0355 | [7]; compound concentration: 200uM 0.0474 | [8]; compound concentration: 0.78uM 0.0344 | [8]; compound concentration: 1.56uM -0.271 | [8]; compound concentration: 3.13uM -0.199 | [8]; compound concentration: 6.25uM 0.0878 | [8]; compound concentration: 12.5uM 0.322 | [8]; compound concentration: 25uM -0.00214 | [8]; compound concentration: 50uM 0.198 | [8]; compound concentration: 100uM 0.181 | [8]; compound concentration: 200uM -0.295 | [9]; compound concentration: 50uM 0.165 | [10]; compound concentration: 50uM 0.0993 | [10]; compound concentration: 200uM 0.244
active: [9]; compound concentration: 200uM -1.07
